# Source: PubChem BioAssay AID1851 (National Center for Advancing Translational Sciences (NCATS), 2009)
# In all, about 16,000 compounds went through this assay and about 5,100 (32%) were called active. About 25% were inconclusive and are not listed. Calls follow the shape of the dose curve; as a rule, active = well fitted curve in the direction sought with a large enough effect; inconclusive = small, poorly fitted or top-dose-only effect, or effect the other way; inactive = no such curve, though single readings can be large or run the other way. The list shows a part of the results. A structure can be active in one record and inactive in another.
# Target: Cytochrome P450 3A4 (Homo sapiens) (UniProt P08684)
# Test: Cytochrome panel assay with activity outcomes
# Settings: recombinant CYP, pro-luciferin dealkylation, luminescence, p450-cyp3a4; series mostly up to 57.1 µM
# % is scaled to controls: 0 for no effect and ±100 for the full control effect.
# Chain of Cytochrome P450 3A4 (Homo sapiens) (P08684 whole entry, looked up): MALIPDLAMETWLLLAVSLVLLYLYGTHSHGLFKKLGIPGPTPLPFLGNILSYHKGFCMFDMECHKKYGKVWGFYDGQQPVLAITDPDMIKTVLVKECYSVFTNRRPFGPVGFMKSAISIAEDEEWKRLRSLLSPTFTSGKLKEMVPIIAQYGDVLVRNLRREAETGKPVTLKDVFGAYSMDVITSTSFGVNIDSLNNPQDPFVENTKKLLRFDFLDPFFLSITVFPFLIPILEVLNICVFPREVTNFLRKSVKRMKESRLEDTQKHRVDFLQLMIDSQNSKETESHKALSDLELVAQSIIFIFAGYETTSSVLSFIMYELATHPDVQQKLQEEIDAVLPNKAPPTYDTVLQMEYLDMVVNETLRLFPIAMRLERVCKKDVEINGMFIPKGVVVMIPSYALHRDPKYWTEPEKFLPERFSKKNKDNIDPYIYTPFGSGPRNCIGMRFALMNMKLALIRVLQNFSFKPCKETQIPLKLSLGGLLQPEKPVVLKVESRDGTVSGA
SMILES,"activity, negative = inhibition",AC50
CCNC(=O)[C@@H]1O[C@@H](n2cnc3c(N)ncnc32)[C@@H](O)[C@H]1O,inactive,
COc1ccc(C(=O)c2c(C)n(CCN3CCOCC3)c3cc(I)ccc23)cc1,,5.01 µM (active)
CCOC(=O)c1ncn2c1[C@H]1CCCN1C(=O)c1cc(OC)ccc1-2,inactive,
O=C(c1ccc(-c2nnc(Nc3ccccc3)c3ccccc23)cc1)N1C[C@H]2C[C@H](C1)c1cccc(=O)n1C2,,31.6 µM (active)
O=C(O)CCCC[C@H]1SC[C@H]2NC(=O)N[C@@H]21,inactive,
O=C(c1cc2cc3ccc(Cl)cc3nc2o1)N1CCC2(CC1)OCCO2,inactive,
NC[C@@H](CC(=O)O)c1ccc(Cl)cc1,inactive,
Cc1cc(OC(=O)CCCNC(=O)OC(C)(C)C)c2c3c(c(=O)oc2c1)CCC3,4.44% [at 2.29 µM] (inactive),
COc1c2c(cc3c1OCO3)CCN(C)C2,inactive,
O=[N+]([O-])c1cc([As](=O)(O)O)ccc1O,-2.7% [at 25.6 µM] (inactive),
CCCCc1nc2ccccc2c(=O)n1-c1ccc(Cl)cc1[N+](=O)[O-],inactive,
CNC(C)Cc1ccccc1Sc1ccc(O)cc1 (configuration not stated),-6.72% [at 2.29 µM] (inactive),
Clc1cnc(Oc2ccc(Oc3ncc(Cl)cc3Cl)cc2)c(Cl)c1,inactive,
OC(c1ccccc1)(c1ccccc1)C1CCCN1 (configuration not stated),-2.76% [at 2.29 µM] (inactive),
CC(C)(C)NC[C@@H](O)COc1cccc2[nH]c(C#N)cc12,,25.1 µM (active)
c1ccc2c(c1)OC[C@@H](C1=NCCN1)O2,inactive,
c1ccc2nc(N3CCNCC3)ccc2c1,inactive,
Cc1c(C(=O)c2ccc3ccccc3c2)c2cccc3c2n1[C@H](CN1CCOCC1)CO3,,7.94 µM (active)
COCCn1c(SCc2nc3sc(C(=O)OC)c(C)c3c(=O)[nH]2)nc2ccccc21,,3.55 µM (active)
N[C@@H](CCCCP(=O)(O)O)C(=O)O,inactive,
COC1=CC(=O)O[C@@H](/C=C\c2ccccc2)C1,inactive,
C[C@@H](Cc1ccc(OCC(=O)O)cc1)NC[C@H](O)c1cccc(Cl)c1,,25.1 µM (active) and inactive
C=CCN1C(=O)NC(=O)/C(=C/c2cccn2C)C1=O,8.88% [at 2.29 µM] (inactive),
CNC(=O)Oc1ccc2c(c1)[C@@]1(C)CCN(C)[C@@H]1N2C,inactive,
CCN(CC)c1ccc(/C=C2/C(=O)NC(=O)N(CC3CCCO3)C2=O)cc1 (configuration not stated),inactive,
O=C1CC[C@@]2(O)[C@H]3Cc4ccc(O)c5c4[C@@]2(CCN3CC2CC2)[C@@H]1O5,inactive,
O=C(O)CNC(=O)[C@@H](CS)Cc1ccccc1,inactive,
